CtBP-E1A inh: blocks the CtBP interaction with E1A; AlphaScreen GST-E1A/His-CtBP binding, 1536-well; hits give low values; activity change, % (no concentration beside the values); 340,000 tested, 0.49% active; AID 651724; in the data active means activity change below about -65%; inconclusive means mostly about -30% to -63%
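Steps: dispense buffer (Tris pH 8.0, NaCl 300 mM, TCEP 1 mM, BSA, Tween 20); add 5X protein mix (GST-E1A, His-CtBP, 125 nM each); pin 23 nL compound; 2 h at 37 °C, dark; add 5X beads (50 ug/mL); 1 h; read.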
DT40 TDP1 no CPT: qHTS for Inhibitors of human tyrosyl-DNA phosphodiesterase 1 (TDP1): qHTS in cells in absence of CPT. 420,000 tested, 15% active. AID 686978, 2013. DT40 Tdp1-/- hTDP1 cells, no CPT, ATP luminescence, 48 h. Potency, µM (top dose mostly 46.2 µM), for inactives: top-dose activity change, negative = growth inhibition, hits mostly inhibitors; further: potency means the concentration at half of the fitted maximal effect; nearly all actives have a fitted effect of over 55% in size
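Seeded 400 DT40-hTDP1 cells/well (vehicle DMSO, no 20 nM CPT); pinned compounds; ≥48 hr at 37 °C; CellTiter-Glo luminescence as viability measure.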
Six1-Eya2 inh: inhibitors of human Six1/Eya2 interaction; activity change, % (test concentration not listed); AlphaScreen GST-Six1/His-Eya2 binding, biochemical; hits give low values; Q15475+O00167; 360,000 tested, 0.56% active; in the data active means activity change below about -65%; inconclusive means mostly about -30% to -63%
Target sequence (O00167 whole entry, looked up): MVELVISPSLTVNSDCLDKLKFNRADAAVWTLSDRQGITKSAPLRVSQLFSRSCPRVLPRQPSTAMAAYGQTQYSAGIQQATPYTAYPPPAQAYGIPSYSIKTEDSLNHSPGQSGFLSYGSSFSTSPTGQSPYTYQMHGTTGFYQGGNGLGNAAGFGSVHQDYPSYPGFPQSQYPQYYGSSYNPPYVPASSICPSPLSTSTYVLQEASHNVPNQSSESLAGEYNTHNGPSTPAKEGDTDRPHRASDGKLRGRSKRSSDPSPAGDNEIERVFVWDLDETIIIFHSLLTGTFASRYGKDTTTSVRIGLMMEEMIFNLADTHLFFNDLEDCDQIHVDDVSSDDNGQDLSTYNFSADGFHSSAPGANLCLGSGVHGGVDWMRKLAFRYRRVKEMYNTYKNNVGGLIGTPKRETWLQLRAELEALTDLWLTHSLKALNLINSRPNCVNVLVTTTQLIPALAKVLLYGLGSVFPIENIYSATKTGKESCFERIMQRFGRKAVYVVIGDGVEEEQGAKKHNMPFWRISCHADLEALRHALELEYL
Target sequence (Q15475 whole entry, looked up): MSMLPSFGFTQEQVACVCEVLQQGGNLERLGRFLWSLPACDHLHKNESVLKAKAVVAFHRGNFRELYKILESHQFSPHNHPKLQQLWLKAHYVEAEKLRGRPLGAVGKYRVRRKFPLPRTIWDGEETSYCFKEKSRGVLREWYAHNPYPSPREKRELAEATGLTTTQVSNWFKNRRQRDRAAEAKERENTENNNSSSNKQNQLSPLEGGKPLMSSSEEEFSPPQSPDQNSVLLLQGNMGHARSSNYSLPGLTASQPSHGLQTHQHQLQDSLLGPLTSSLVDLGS
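Compounds are tested against tagged Six1 and Eya2 proteins bridged by glutathione donor and nickel acceptor beads; after a one-hour incubation at 37 °C without light, AlphaScreen emission is recorded.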
TDP1 inh: TDP1 (human) enzyme inhibition; Q9NUW8; recombinant TDP1, AlphaScreen DNA substrate cleavage; Potency, µM (highest dose often 130 µM), inactives show at the top dose activity change, negative = inhibition, actives largely listed as inhibitors; 350,000 tested, 0.28% active; AID 485290; further: potency means the concentration at half of the fitted maximal effect; nearly all actives have a fitted effect of over 40% in size
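Tdp1 1 nM final; 15 min RT w/ cpd; substrate 15 nM, 5 min; beads 10 ug/ml, 10 min; AlphaScreen read. Neg ctrl: no enzyme.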
IL-1B inflam inh: inflammasome signaling inhibition, IL-1 beta readout; activity change, % at 57.5 µM; THP-1 LPS/ATP IL-1B secretion, AlphaLISA, 16 h; hits give low values; 360,000 tested, 4.7% active; in the data active means activity change below about -50%; inconclusive means mostly about -30% to -49%
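THP-1 cells pretreated 1 hr with compounds (up to 57.5 uM final), then stimulated with LPS (250 ng/mL final) plus ATP (1.25 mM final); secreted IL-1B measured by AlphaLISA after 16 hr, decreased signal indicating inhibition.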
TDP1 cell CPT: DT40-hTDP1 cell growth loss with CPT. chicken DT40 Tdp1-/-;hTDP1 cells + 20 nM CPT, ATP luminescence, 48 h. AID 686979. 420,000 tested, 12% active. Potency, µM (top dose mostly 46.2 µM), inactives show at the top dose activity change, negative = growth inhibition, usual class: inhibitors; further: potency means the concentration at half of the fitted maximal effect; nearly all actives have a fitted effect of over 55% in size
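Chicken DT40 Tdp1-/- cells complemented with human TDP1, 400 cells/well, exposed to compounds plus 20 nM camptothecin for at least 48 h at 37 C; viability read as ATP content by CellTiter-Glo luminescence.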
Numbers without * were called inactive; ? = inconclusive; . = not tested or not shown; [ ] = another dose, or the depositor's remark. Only some compounds are listed: those with a hit (about 18% of all), similar ones and a draw of the others. Unless noted, the call rests on the fitted dose curve; in most records, active means well fitted curve in the direction sought with a large enough effect; inconclusive means small, poorly fitted or top-dose-only effect, or another doubt; inactive means no such curve, though single readings can be large; an effect the other way counts as inactive or inconclusive. On the % scale 0 is the no-effect control and ±100 the full control effect.

SMILES | CtBP-E1A inh | DT40 TDP1 no CPT | Six1-Eya2 inh | TDP1 inh | IL-1B inflam inh | TDP1 cell CPT
Cc1cccc(C(C)C)c1NC(=O)C1CN(S(=O)(=O)c2ccccc2)CCN1S(=O)(=O)c1ccccc1 (configuration not stated) | 5 | 18µM* | -4 | 0% | -14 | 26µM*
COCCNC(=O)c1cc2c(c(-c3cccc(-c4cc5ccccc5o4)c3)n1)[C@@H](CCO)N(S(=O)C(C)(C)C)C2 (some centres not stated) | -14 | ? | -6 | . | -19 | 16µM*
CC(=O)c1ccc(N2CCN(S(=O)(=O)c3ccc4c(c3)CC(C)N4C(=O)C3CC3)CC2)cc1 (configuration not stated) | 1 | 5.8µM* | -2 | 2% | 4 | 4.6µM*
O=C1N=c2ccccc2=C1c1c(O)[nH]c2c(C(F)(F)F)cccc12 | 3 | 26µM* | 3 | . | -1 | 21µM*
CCOc1ccccc1NC(=O)CNC(=O)c1nn(-c2ccc(OC)c(OC)c2)c(=O)c2ccccc12 | 7 | 9.2µM* | 0 | 1% | -8 | ?
N#CCCCSC1=C(C#N)C(c2ccccc2Cl)CC(=O)N1 (configuration not stated) | 3 | ? | 5 | 2% | -9 | ?
COc1ccc(Cl)cc1-c1nc(-c2ccc(NC(=O)c3cccs3)cc2)no1 | 11 | 21µM* | 4 | 0% | -22 | ?
Cc1noc(C)c1-c1cc(NC2CC2)ncn1 | . | 8.2µM* | . | 40µM* | . | 12µM*
Fc1ccccc1Nc1ncnc2c1nc1n2CCCCC1 | . | ? | . | 6% | . | ?
Cc1ccc(C(C)C)c(OCC(O)CNC2CCCC2)c1 (configuration not stated) | . | 16µM* | -1 | 2% | -51* | 23µM*
CCc1ccc(NC(=O)CCc2c(C)nn(-c3ccc(N4CCCC4)nn3)c2C)cc1 | . | ? | . | -10% | . | ?
CCN1CCN(c2nn3c(=O)c4ccccc4nc3c3ccccc23)CC1 | -20 | 16µM* | ? | -6% | -58* | ?
Cc1cccc[n+]1CC(=O)/C=C1\N(C)c2ccccc2C1(C)C | 1 | 3.3µM* | 1 | -3% | 17 | 3.3µM*
Cn1c(COc2ccc(Cl)cc2)nnc1SCC(=O)NC1CCCC1 | 0 | -3% | 7 | . | -14 | 2%
CCOC(=O)c1[nH]c2ccc(OC)cc2c1NC(=O)CN1CCc2ccccc2C1 | -24 | 16µM* | -23 | 9% | ? | 26µM*
CCc1ccc(CN(Cc2cccnc2)C(=O)/C=C/c2ccc(OC)cc2)cc1 | 0 | 15µM* | -3 | 9% | 0 | -55%
COc1ccc(CCNC(=O)CNC(=O)c2nn(-c3ccc(OC)c(OC)c3)c(=O)c3ccccc23)cc1OC | 1 | 9.2µM* | 1 | 7% | -6 | -28%
Cc1nc(Cl)cc(N/N=C/c2ccc(O)cc2O)n1 | -81* | 21µM* | -67* | . | -3 | ?
Cc1cccc(NC(=O)c2c(C)oc3ncnc(N4CCCCC4)c23)c1C | . | ? | . | 0% | . | ?
O=C(NC(=S)NN1CCCCC1c1cccnc1)c1ccc(Cl)cc1Cl (configuration not stated) | -6 | 26µM* | -6 | 5% | -15 | ?
CCCCOc1ccccc1NC(=O)C=C(C)C | 0 | -10% | 6 | -2% | 6 | -24%
O=C(OCc1nc2scc(-c3ccccc3)c2c(=O)[nH]1)c1ccco1 | -3 | -17% | -14 | 3% | -4 | 1%

High-throughput results: PubChem BioAssay, National Center for Advancing Translational Sciences (NCATS)
